Source: PubChem
The list is not random: actives were taken first. Their share in the collection is about 2.4%.
D2 ag-1 = Beta-Arrestin HTS for Positive Allosteric Modulators of the Human D2 Dopamine Receptor: Agonists | activation, % (no concentration beside the values) | AID 624465, 2012 | DiscoveRx PathHunter D2 beta-arrestin, luminescence, 90 min; 100% = 57 uM dopamine signal | hit rate 0.084% among 360,000; in the data active = activation above about 40%; inconclusive = between about 15% and that limit
Target sequence (P14416 whole entry, looked up): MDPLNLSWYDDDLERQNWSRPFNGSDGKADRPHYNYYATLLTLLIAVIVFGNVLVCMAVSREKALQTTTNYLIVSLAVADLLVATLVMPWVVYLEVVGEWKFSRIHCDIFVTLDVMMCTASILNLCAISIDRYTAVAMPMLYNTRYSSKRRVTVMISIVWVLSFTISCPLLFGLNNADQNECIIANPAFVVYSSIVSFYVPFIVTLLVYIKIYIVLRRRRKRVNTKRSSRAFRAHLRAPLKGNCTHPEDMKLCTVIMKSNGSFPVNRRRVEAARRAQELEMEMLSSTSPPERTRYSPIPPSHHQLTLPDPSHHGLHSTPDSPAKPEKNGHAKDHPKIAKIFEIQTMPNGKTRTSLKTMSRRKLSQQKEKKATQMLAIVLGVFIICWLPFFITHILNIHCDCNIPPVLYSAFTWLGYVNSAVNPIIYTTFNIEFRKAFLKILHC
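DiscoveRx PathHunter D2 beta-arrestin cells (2,100/well) attached overnight, then compound-stimulated 90 min at 37 C in HBSS/10 mM HEPES/0.1% Tween-20 buffer; beta-galactosidase complementation read by luminescence after 1 h at ambient temperature. Dopamine 57 uM final (EC100) as control.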
D2 PAM-1 = Beta-Arrestin HTS for Positive Allosteric Modulators of the Human D2 Dopamine Receptor: Potentiators | D(2) dopamine receptor (Homo sapiens), P14416 | DiscoveRx D2 beta-arrestin cells, luminescence, 90 min; 100% = 57 uM dopamine signal | potentiation, % (concentration not given with the values) | hit rate 0.23% among 360,000 | AID 624464, 2012; in the data active = potentiation above about 50%; inconclusive = mostly about 30% to 49%
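PathHunter D2 cells, attached overnight at 37 deg C, received compound in DMSO plus dopamine at EC20 (50 nM final) for 90 min at 37 deg C. Beta-arrestin recruitment was read as luminescence after 1 h with detection reagent at ambient temperature.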
D2 PAM-2 = HTS Assay for Positive Allosteric Modulators of the Human D2 Dopamine Receptor: Primary Screen for Potentiators. HEK293 T-REx D2, calcium flux, EC20 dopamine potentiation. potentiation, % at 10 µM. hit rate 0.34% among 340,000. AID 485347, 2010;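 active = potentiation over 3 SD above the plate norm, cut at about 30% in these data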; also: 0% is about no effect
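Calcium flux readout, no-wash dye, 1 read/s. Inducible HEK293 Trex D2 line, overnight 30 C. Compound alone 180 s (agonist flags), then EC20 dopamine, another 180 s to score potentiation.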
D2 ag-2 = HTS Assay for Allosteric Agonists of the Human D2 Dopamine Receptor: Primary Screen for Agonists; D(2) dopamine receptor (Homo sapiens), P14416; HEK293 T-REx D2 cells, calcium flux agonist mode; activation, % at 2 µM; hit rate 0.53% among 340,000; AID 485358, 2010;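 active = activation over 3 SD above normal in the single-dose calcium agonist read, cut at about 30% in these data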; also: 0% is about no effect
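HEK293 Trex D2 cells, tetracycline-induced, o/n 30 C 5% CO2; no-wash Ca dye, RT 30–90 min; 10-cycle baseline, 23 nl cpd added, kinetic Ca read 180 s; agonist hits = positive Ca response.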
D2 antagonist = HTS Assay for Allosteric Antagonists of the Human D2 Dopamine Receptor: Primary Screen for Antagonists. D(2) dopamine receptor (Homo sapiens), P14416. HEK293 TREx D2 cells, calcium flux, dopamine EC80. inhibition, % at 10 µM. hit rate 2% among 340,000; in the data active = inhibition above about 30%; inactive = below that, where a call was filed; also: 0% is about no effect
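Inhibition of EC80 dopamine-driven calcium flux, recorded kinetically, defines activity here; cells are a tetracycline-induced HEK293 T-REx line expressing force-coupled D2.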
* marks the source's active call; other numbers are inactive results; ? = inconclusive; nt = no result shown; ! = a repeat was not active.

SMILES	D2 ag-1	D2 PAM-1	D2 PAM-2	D2 ag-2	D2 antagonist
Cc1ccc2ncccc2c1	-1	-8	6	0	-7
CCOc1cccc(-c2c(C(=O)N/N=C/c3cccs3)nnn2-c2nonc2N)c1	-1	-6	14	9	32*
CNC(=O)Cn1nc(-c2ccc(C)c(S(=O)(=O)N(C)C)c2)c2ccccc2c1=O	-2	-7	38*	-1	-6
Cc1ccc(S(=O)Cc2ccc(C(=O)NC3CCCCCC3)o2)cc1 (stereo unspecified)	nt	nt	16	0	nt
Cc1cc(O)c2c(C)c(CC(=O)N3CCN(C(=O)C4COc5ccccc5O4)CC3)c(=O)oc2c1 (stereo unspecified)	1	0	3	-2	0
O=C(Cc1ccccc1F)Nc1cc(S(=O)(=O)N2CCOCC2)ccc1N1CCCC1	-2	-6	nt	nt	nt
CCc1nn(CC(=O)NC2CC2)c(=O)c2cc3ccccc3n12	nt	nt	12	nt	nt
Cc1ccc(NC(=O)CN2CCN(C(=O)c3ccco3)CC2)cc1S(=O)(=O)N(C)C	45*	30	nt	nt	nt
O=S(=O)(Nc1cccc(S(=O)(=O)N2CCOCC2)c1)c1ccc2c(c1)OCCO2	-4	2	5	2	0
O=C(CCN1CCC(c2ccccc2)C1)c1ccccc1 (stereo unspecified)	0	-17	nt	nt	nt
CC(C)(C)OC(=O)N1CCC(c2c(C(=O)NCCN3CCC(Cc4ccccc4)CC3)cnn2-c2ccccc2)CC1	nt	nt	-16	4	nt
OCc1ccc(-c2cccc3nccn23)cc1	-6	-5	nt	nt	nt
O=C(O)CCSc1nc2ccccc2s1	-1	0	8	2	5
O=C(NC1CCN(Cc2ccccc2)CC1)c1ccccc1	-4	-23	-26	0	74*
Cc1ccc(C(=O)Nc2cc(C(F)(F)F)ccc2-n2cncn2)o1	-4	3	0	0	2
CSc1ccc(CN2CCC(Oc3cccc(C(=O)N4CCCC4)c3)CC2)cc1	-1	-20	-13	1	-34
Cc1cc(OCC(=O)Nc2cnn(CCCC(=O)O)c2)ccc1[N+](=O)[O-]	-4	-1	15	0	13
O=C(Nc1cccc(F)c1F)C1CCN(c2ncccn2)CC1	nt	nt	8	-1	nt
Cc1ccc(C)c(CN2C(=O)N(c3cc(Cl)ccc3C)S(=O)(=O)c3ccccc32)c1	nt	nt	nt	0	nt
CCOC(=O)c1cc(NC(=O)c2ccc(C)cc2)c(=O)n2c1oc1ccc(Cl)cc12	nt	nt	-2	-1	nt
COc1ccc(S(=O)(=O)NCC2CCCO2)cc1NC(=O)c1ccccc1F (stereo unspecified)	-3	-9	-3	0	36*
O=C(NCCc1ccccc1)c1ccc(CSc2nc3cccnc3n2Cc2ccccc2F)cc1	nt	nt	4	0	nt
CCCc1ccc(OCc2ccc(C(=O)N3CCSCC3)o2)cc1	8	-6	6	-1	39*
O=C(O)CCCCCNS(=O)(=O)c1cccc2c1C(=O)c1ccccc1C2=O	13	76*	1	-2	6
CC1CCN(S(=O)(=O)c2ccc3ncn(CC(=O)N4CCN(C)CC4)c(=O)c3c2)CC1	-5	-4	12	0	48*
SMILES	D2 ag-1	D2 PAM-1	D2 PAM-2	D2 ag-2	D2 antagonist
c1ccc(CN(CC2=NCCN2)c2ccccc2)cc1	-6	-17	1	2	41*!
CCc1nnc(NC(=O)CSc2nnc(-c3ccncc3)n2C)s1	-3	-5	31*	1	-16
O=C(O)c1ccccc1SCc1nc2ccccn2c1Br	-6	-10	0	0	51*
O=c1oc(-c2ccc(F)cc2)nc2ccsc12	-3	-19	-4	0	0
CCOc1cccc(OCCCCN2CCCCC2)c1	-2	-33	-18	1	-10
Cc1cccc(C(=O)O/N=C(/c2ccccc2)c2ccncc2)c1	?	63*	12	-2	0
O=C(Cn1cnc2onc(-c3ccc(F)cc3)c2c1=O)Nc1ccc(F)c(Cl)c1	nt	nt	5	2	nt
CCOc1ccc(NC(=O)CCn2c(=O)[nH]c3ccsc3c2=O)cc1	0	2	36*	1	2
CC(=O)Nc1cc(-c2cccc(CO)c2)cn2c(-c3ccc(F)cc3)cnc12	-3	-1	nt	nt	nt
C/C(=N\NC(=O)c1nnn(-c2nonc2N)c1CN1CCCCC1)c1ccccc1O	-6	-6	-4	0	30*
CN(C)c1ccc(NC(=O)c2cccc(N3C(=O)C4C5C=CC(C5)C4C3=O)c2)cc1 (stereo unspecified)	1	4	18	1	36*
